Data published in PubChem BioAssay AID624330 (Southern Research Specialized Biocontainment Screening …, 2012).
About 2,100 (0.62%) of roughly 340,000 compounds were called active.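 Rule for the calls: active = first-screen hits whose inhibition reached a set limit at any dose in the follow-up dose series; inconclusive = inhibition above the set first-screen limit but never retested; inactive = the rest.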 The list is a sample of the results. Measured potencies and affinities stand elsewhere.

These molecules were tested against Rac GTPase-activating protein 1 (Homo sapiens) (UniProt Q9H0H5) (assay: MgcRacGAP GTPase-activating activity inhibitors, confirmation, biochemical, ADP Hunter fluorescence, primary and confirmatory (AID 624330;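 note: fluorescence reports GDP produced by GAP-driven GTP hydrolysis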)). Settings: MgcRacGAP-stimulated Rac1 GTP hydrolysis, at 30 µM, stronger effect = higher value, GST-tagged Rac1 F28L mutant substrate.
Rac GTPase-activating protein 1 (Homo sapiens), sequence (Q9H0H5 whole entry, looked up): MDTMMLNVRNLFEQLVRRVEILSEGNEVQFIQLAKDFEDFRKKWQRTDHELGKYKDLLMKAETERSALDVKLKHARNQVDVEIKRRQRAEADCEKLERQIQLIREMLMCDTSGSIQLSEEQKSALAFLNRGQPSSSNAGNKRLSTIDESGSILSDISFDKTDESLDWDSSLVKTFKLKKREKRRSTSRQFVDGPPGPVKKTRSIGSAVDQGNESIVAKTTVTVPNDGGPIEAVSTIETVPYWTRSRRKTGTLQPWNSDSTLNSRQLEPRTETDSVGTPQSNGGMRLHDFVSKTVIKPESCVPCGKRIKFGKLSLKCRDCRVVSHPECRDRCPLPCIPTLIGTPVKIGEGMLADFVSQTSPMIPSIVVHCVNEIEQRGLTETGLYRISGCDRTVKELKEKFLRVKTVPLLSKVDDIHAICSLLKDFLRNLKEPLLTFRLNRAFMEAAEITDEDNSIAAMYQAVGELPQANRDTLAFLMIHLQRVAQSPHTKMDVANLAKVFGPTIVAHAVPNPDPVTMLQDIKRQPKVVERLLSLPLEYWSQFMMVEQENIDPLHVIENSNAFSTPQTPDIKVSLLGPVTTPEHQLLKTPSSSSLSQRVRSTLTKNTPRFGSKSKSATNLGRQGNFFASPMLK

inhibition, inactive:
CC(=O)C[C@H]1c2cc(C(F)(F)F)ccc2S(=O)(=O)N1c1ccc(N(C)C)cc1 16.3%
COC(=O)C[C@H]1c2cc(F)ccc2S(=O)(=O)N1c1ccc(N(C)C)cc1 22.8%
COc1ccc(-n2ncc3c2CC(C)(C)CC3NC(=O)CCn2cncn2)cc1 (stereo unspecified) 4.79%
COc1ccc(-n2c(=O)c3c(C)c(C)sc3n(Cc3cccc(F)c3)c2=O)c(OC)c1 9.42%
CC(=O)Nc1ccccc1 3.65%
CC(=O)Nc1cccc(NC(=O)c2ccccc2OCc2ccccc2)c1 9.89%
CC(=O)Nc1ccc(NS(=O)(=O)c2ccccc2)cc1 5.08%
CC(C)(C)CC(=O)Nc1ccc(C(N)=O)cc1 5.87%
Cc1cccc(NC(=O)CC(C)(C)C)c1 5.55%
O=C(Nc1ccccc1)c1ccccc1OCc1ccc(F)cc1 13.5%
CC(=O)Nc1ccc(NC(=O)Nc2ccccc2)cc1 -3.27%
Cc1ccc(S(=O)(=O)Nc2ccc(Nc3ccccc3)cc2)cc1 24.2%
COc1cc(-c2ccccc2)[nH]c(=S)n1 9.57%
CC(Sc1nc(=O)cc(N)n1CCc1ccccc1)C(=O)NCc1ccccc1 (stereo unspecified) 3.88%
COc1cccc(NC=C2C(=O)OC(C)(C)OC2=O)c1 6.91%
Cc1cc(C(=O)NNC(=S)NCC2CCCO2)cs1 (stereo unspecified) 9.6%
COc1ccc2c(CC(=O)Nc3nc(C)cs3)coc2c1 7.58%
Cc1ccc(C(=O)N(CC(=O)Nc2ccc(Cl)c(Cl)c2)Cc2ccco2)cc1 2.86%
O=C(CSc1nc(C(F)(F)F)cc(=O)[nH]1)N1CCCCCC1 -0.68%
CC(C)Cn1c(SCC(=O)c2ccc(Cl)s2)nnc1-c1ccco1 11.6%
CC1CC(C)CN(c2cc(=O)n(Cc3ccc(F)cc3)c(=O)[nH]2)C1 (stereo unspecified) 6.97%
COc1ccc(NC(=O)CN(C)S(=O)(=O)c2cccs2)cc1 16%
CCOC(=O)c1nn(-c2ccccc2F)c(-c2ccccc2)c1C(=O)c1ccccc1 5.32%
CC(=O)c1ccc(NC(=O)C(C)OC(=O)COc2ccc(C#N)cc2)cc1 (stereo unspecified) 3.94%
CC(OC(=O)COc1ccc(Nc2ccccc2)cc1)C(=O)N(C)c1ccccc1 (stereo unspecified) 24.6%
CC(C)C(=O)Nc1ccc(C(=O)c2ccccc2)cc1 4.76%
Cc1cccc(NC(=O)c2ccccc2C(=O)O)c1 3.78%
O=C(O)c1ccccc1C(=O)Nc1ccccc1 -1.51%
O=C(Nc1ccc(Nc2ccccc2)cc1)C(Cl)Cl 25.5%
O=C(O)c1ccccc1C(=O)Nc1ccc(Br)c(C(F)(F)F)c1 8.86%
O=C(O)c1ccccc1-c1ccccc1C(=O)Nc1ccccc1 8.32%
